Results as given in ChEMBL document CHEMBL1201862, “PubChem BioAssay data set” (2004).
Values joined by “and” are separate entries in the source; they are usually repeats but may differ in a detail not shown here. Equal entries are not always repeated.

Test: M. tuberculosis growth inhibition, dose response, purified and synthesized samples, set 9 (AID 602435); call rule not given here
Assay type: functional

SMILES	IC90
O=C(c1ccc(CNc2c(N3CCCC3)c(=O)c2=O)cc1)N1CCc2ccccc2C1	> 50 µM (active)
CC1CCN(C(=O)c2ccc(CNc3c(N4CCCC4)c(=O)c3=O)cc2)CC1	> 50 µM (active)
O=C(c1ccc(CNc2c(N3CCOCC3)c(=O)c2=O)cc1)N1CCN(c2ccccc2)CC1	> 100 µM (active)
CC1CCCN(C(=O)c2ccc(CNc3c(N4CCCCC4)c(=O)c3=O)cc2)C1 (configuration not stated)	> 50 µM (active)
Cc1cccc(N2CCN(C(=O)c3ccc(CNc4c(N5CCC(C)CC5)c(=O)c4=O)cc3)CC2)c1C	> 50 µM (active)
O=C(C1CCC(CNc2c(N3CCCCC3)c(=O)c2=O)CC1)N1CCCCC1 (configuration not stated)	> 50 µM (active)
O=C(c1ccc(CNc2c(N3CCCC3)c(=O)c2=O)cc1)N1CCN(c2ccccc2)CC1	> 83.3 µM (active)
CC(C)CCNC(=O)CSc1nc2c(c(=O)[nH]1)CCCCC2	> 100 µM (active)
CC(=O)c1ccc(NC(=O)c2ccc(CNc3c(N4CCOCC4)c(=O)c3=O)cc2)cc1	> 50 µM (active)
O=C(c1ccc(CNc2c(N3CCCC3)c(=O)c2=O)cc1)N1CCC(c2ccccc2)CC1	> 100 µM (active)
CC1CCCN(C(=O)C2CCC(CNc3c(N4CCCCC4)c(=O)c3=O)CC2)C1 (configuration not stated)	> 50 µM (active)
O=C(c1ccc(CNc2c(N3CCCC3)c(=O)c2=O)cc1)N1CC=C(c2ccccc2)CC1	> 44.6 µM (active) and > 50 µM (active)
CC1CC(C)CN(C(=O)C2CCC(CNc3c(N4CCCCC4)c(=O)c3=O)CC2)C1 (configuration not stated)	> 75 µM (active) and > 50 µM (active)
O=C(NCCc1ccc(Cl)cc1)C1CCC(CNc2c(N3CCCCC3)c(=O)c2=O)CC1 (configuration not stated)	> 50 µM (active)
COc1ccc(N2CCN(C(=O)c3ccc(CNc4c(N5CCOCC5)c(=O)c4=O)cc3)CC2)cc1	> 73.2 µM (active) and > 39 µM (active)
CC1CC(C)CN(C(=O)c2ccc(CNc3c(N4CCCC4)c(=O)c3=O)cc2)C1 (configuration not stated)	> 50 µM (active)
CC(C)OC(=O)CSc1ncnc2c1cnn2-c1ccccc1	> 100 µM (active)
